Reference: the supplement of paper PMC9492666
Structures can show the parent of a compound that is named as a salt.

Tests used:
HCC1937 = assay: relative cell viability, compound + erastin, vs DMSO (fraction of DMSO control); higher = less growth inhibition; details: 72 h
MDA-MB-231 = assay: as above; details: 72 h
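Further: viability read by CCK-8 kit in 96-well plates, part of a combination screen pairing lipid-metabolism-targeting compounds with erastin.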

SMILES	relative cell viability (HCC1937)	relative cell viability (MDA-MB-231)
CC(O)(CC(=O)O)CC(=O)O [Meglutol] + CCOc1ccccc1-n1c(C(C)N2CCN(C(=O)COc3ccc(Cl)cc3)CC2)nc2ccccc2c1=O [erastin]	0.708	0.67
CCC1=N[C@H]2C[C@@]3(C(=O)N(OC)c4ccccc43)[C@H]3CC1[C@@H]2CO3 [Humantenmine] + CCOc1ccccc1-n1c(C(C)N2CCN(C(=O)COc3ccc(Cl)cc3)CC2)nc2ccccc2c1=O [erastin]	0.573	0.63
O=C(CN1CCN(C(=O)c2ccco2)CC1)Nc1cc(C(F)(F)F)ccc1Cl + CCOc1ccccc1-n1c(C(C)N2CCN(C(=O)COc3ccc(Cl)cc3)CC2)nc2ccccc2c1=O [erastin]	0.638	0.463
CCN(CC)C(=O)N1CCN(C)CC1 [Diethylcarbamazine citrate] + CCOc1ccccc1-n1c(C(C)N2CCN(C(=O)COc3ccc(Cl)cc3)CC2)nc2ccccc2c1=O [erastin]	0.729	0.907
CC1=C(C)C(=O)C(C(CCCCCC(=O)O)c2ccccc2)=C(C)C1=O (centres undefined) [Seratrodast] + CCOc1ccccc1-n1c(C(C)N2CCN(C(=O)COc3ccc(Cl)cc3)CC2)nc2ccccc2c1=O [erastin]	0.851	0.567
C/C=C/c1cc(OC)c(OC)cc1OC [alpha-Asarone] + CCOc1ccccc1-n1c(C(C)N2CCN(C(=O)COc3ccc(Cl)cc3)CC2)nc2ccccc2c1=O [erastin]	0.594	0.774
CCCCCCCCCc1ccc(B(O)O)cc1 [4-Nonylphenylboronic acid] + CCOc1ccccc1-n1c(C(C)N2CCN(C(=O)COc3ccc(Cl)cc3)CC2)nc2ccccc2c1=O [erastin]	0.9	0.358
Cc1ccc(Oc2nc3cc(-c4ccc(-c5ccccc5)cc4)c(Cl)cc3[nH]2)cc1C(=O)O + CCOc1ccccc1-n1c(C(C)N2CCN(C(=O)COc3ccc(Cl)cc3)CC2)nc2ccccc2c1=O [erastin]	0.553	0.629
CCOC(=O)c1c(NC(=O)CN2CCN(C(=O)c3ccco3)CC2)sc2c1CCC2 + CCOc1ccccc1-n1c(C(C)N2CCN(C(=O)COc3ccc(Cl)cc3)CC2)nc2ccccc2c1=O [erastin]	0.647	0.839
O=C(O)c1cccnc1Nc1cccc(C(F)(F)F)c1 [Niflumic acid] + CCOc1ccccc1-n1c(C(C)N2CCN(C(=O)COc3ccc(Cl)cc3)CC2)nc2ccccc2c1=O [erastin]	0.771	0.599
O=C(OC(C(F)(F)F)C(F)(F)F)N1CCN(Cc2ccc(C(F)(F)F)cc2N2CCCC2)CC1 + CCOc1ccccc1-n1c(C(C)N2CCN(C(=O)COc3ccc(Cl)cc3)CC2)nc2ccccc2c1=O [erastin]	0.583	0.74
COc1ccc2c(=O)c(-c3ccccc3)coc2c1 [7-Methoxyisoflavone] + CCOc1ccccc1-n1c(C(C)N2CCN(C(=O)COc3ccc(Cl)cc3)CC2)nc2ccccc2c1=O [erastin]	0.443	0.68
O=C(c1ccc(NS(=O)(=O)c2cccc3cccnc23)cc1)N1CCN(CC2CC2)CC1 [Mitapivat] + CCOc1ccccc1-n1c(C(C)N2CCN(C(=O)COc3ccc(Cl)cc3)CC2)nc2ccccc2c1=O [erastin]	0.596	0.638
CCCCCCCCCCCCC/C=C/[C@@H](O)[C@@H](N)CO + CCOc1ccccc1-n1c(C(C)N2CCN(C(=O)COc3ccc(Cl)cc3)CC2)nc2ccccc2c1=O [erastin]	0.248	0.363
CCC(C)(Oc1ccc(C2(c3ccc(OC(C)(CC)C(=O)O)cc3)CCCCC2)cc1)C(=O)O (centres undefined) [Clinofibrate] + CCOc1ccccc1-n1c(C(C)N2CCN(C(=O)COc3ccc(Cl)cc3)CC2)nc2ccccc2c1=O [erastin]	0.544	0.325
CCc1c(-c2ccccc2)c(-c2ccccc2)nn1-c1ccccc1-c1cccc(OCC(=O)O)c1 + CCOc1ccccc1-n1c(C(C)N2CCN(C(=O)COc3ccc(Cl)cc3)CC2)nc2ccccc2c1=O [erastin]	0.84	0.861
OC[C@H]1O[C@@H](Oc2cc(O)cc(/C=C/c3ccc(O)cc3)c2)[C@H](O)[C@@H](O)[C@@H]1O [Polydatin] + CCOc1ccccc1-n1c(C(C)N2CCN(C(=O)COc3ccc(Cl)cc3)CC2)nc2ccccc2c1=O [erastin]	0.78	0.601
